# Experimental data reported in PubChem BioAssay.
# Several values for one entry are separate records, joined by “and”; a condition that tells them apart may be missing. Equal values may be shown once. Inconclusive results are not listed. Activity calls are given as the source filed them. Unless noted, the rule behind the calls is not given here.
# How the values were obtained:
# [1] = P. berghei load reduction in hepatocytes – cell-based, HepG2, luciferase luminescence, HepG2 viability, primary screen (AID 624349; in the data active = parasite load remaining mostly below about 12%, no sharp cut-off; inactive = mostly above about 10%;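 note: 100% = mean of DMSO negative control wells on the same plate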); conditions: P. berghei liver stage in HepG2, luciferase luminescence, concentration not given here; parasite load remaining: stronger effect = lower value; viability: measured here: HepG2 viability without parasites
# [2] = signal quenchers or enhancers, Cy5 substrate/SSB – biochemical, NIH Clinical Collection, E. coli SSB, artefact control for HCV NS3 helicase inhibitor project (AID 743268); conditions: Cy5-oligo bound E. coli SSB, fluorescence interference
# [3] = system: Hepatitis C virus NS3 helicase; experiment: blockers of NS3h binding to DNA – biochemical, fluorescence polarization, NIH Clinical Collection, primary screen (AID 743270); conditions: NS3 helicase binding to Cy5-dT15 DNA, stronger effect = higher value, concentration not given here
# [4] = target: Single-stranded DNA-binding protein (Escherichia coli (strain K12)) (UniProt P0AGE0); experiment: SSB-ssDNA binding inhibitors – biochemical, fluorescence polarization, NIH Clinical Collection, counter-screen for HCV NS3 helicase inhibitor project (AID 743271; in the data active = inhibition above about 28%); conditions: E. coli SSB-DNA binding, stronger effect = higher value, concentration not given here
# [5] = compounds distorting NS3 helicase fluorescence signal – biochemical, NIH Clinical Collection, artefact control for HCV NS3 helicase inhibitor project (AID 743272); conditions: fluorescence interference counterscreen, HCV NS3 helicase assay; stronger effect = lower value;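 note: HCV NS3 helicase with a Cy5 labelled single stranded DNA probe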
# [6] = system: Neuropilin-2 / VEGF-C interaction (human); experiment: small molecules blocking Neuropilin-2/VEGF-C interaction – biochemical, microplate binding format, z-score (AID 743281); conditions: microplate NRP2/VEGF-C binding assay; stronger effect = lower value
# [7] = modulation of C. elegans fzo-1 (AID 1259413);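 note: fzo-1 mutant C. elegans worms in liquid wells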; conditions: C. elegans fzo-1 modulator screen, mean read-out; stronger effect = higher value
# [8] = viability loss in pontine glioma line – cell-based, JHH-DIPG-1, MIPE4.0, CellTiter-Glo, qHTS, dose response (AID 1347062; cut-off not given, nearly all actives have AC50 up to about 27 µM;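 for AC50: cells exposed to compound for two days before readout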); conditions: JHH-DIPG-1 viability, CellTiter-Glo ATP luminescence
# [9] = viability loss in pontine glioma line – cell-based, SU-DIPG-XVII, MIPE5.0, CellTiter-Glo, qHTS, dose response (AID 1347060; cut-off not given, nearly all actives have AC50 up to about 26 µM;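 note: cells exposed to compound for 48 hours before viability readout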); conditions: CellTiter-Glo ATP luminescence
# [10] = viability loss in pontine glioma line – cell-based, SU-DIPG-XIII, MIPE4.0, CellTiter-Glo, qHTS, dose response (AID 1347061; cut-off not given, nearly all actives have AC50 up to about 37 µM;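 note: cells exposed to compound for 48 hours before readout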); conditions: CellTiter-Glo ATP luminescence
# [11] = viability loss in pontine glioma line – cell-based, SU-DIPG-XIII, MIPE5.0, CellTiter-Glo, qHTS, dose response (AID 1347064; cut-off not given, nearly all actives have AC50 up to about 23 µM); conditions: CellTiter-Glo ATP luminescence
# [12] = growth inhibition of DIPG cells – cell-based, MIPE4.0 library, CellTiter-Glo luminescence, qHTS (AID 1347066; cut-off not given, nearly all actives have AC50 up to about 30 µM;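 note: cells exposed to compound for 48 hours before readout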); conditions: SU-DIPG-VI viability, CellTiter-Glo ATP luminescence
# [13] = JHH-DIPG-1 glioma cell viability, MIPE5.0 library, CellTiter-Glo luminescence, qHTS (AID 1347067; cut-off not given, nearly all actives have AC50 up to about 26 µM;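 note: cells exposed to compound for 48 hours before readout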); conditions: JHH-DIPG-1 glioma viability, CellTiter-Glo ATP luminescence
# [14] = growth inhibition of DIPG cells – cell-based, MIPE5.0 library, qHTS (AID 1347068; cut-off not given, nearly all actives have IC50 up to about 30 µM); conditions: SU-DIPG-XXV viability
# [15] = viability loss with induced miR-34 in A549 – imaging, A549 dox-inducible miR-34, nuclei and caspase counts, primary screen (AID 1347080;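 active = compounds whose cell count with miR-34 switched on is under 0.7 times the count with it off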); conditions: A549 miR-34 inducible, Hoechst nuclei count, 48 h
# [16] = chitosan synthesis blockers in C. neoformans – flow cytometry, Cibacron Brilliant Red staining (AID 1347148); conditions: Cryptococcus neoformans chitosan, stronger effect = lower value; at 10 µM unless noted;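 note: compound exposure lasted three days at 37 degrees C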
# [17] = compounds altering HSF1 focus formation in cells – imaging, Selleck Cancer Library (AID 1347162; in the data active = plate-normalised HSF1 focus index below about 0.46); conditions: human cells, HSF1 nuclear foci imaging, at 10 µM; SSMD: measured here: HSF1 foci SSMD mean; cell count: measured here: cell number; plate-normalised HSF1 focus index: stronger effect = lower value
# [18] = MELAS cybrid and Rieske KO viability enhancers – cell-based, MELAS cybrids, Rieske KO mouse fibroblasts, CellTiter-Glo, primary screen (AID 1508586;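 active = mean z-score across replicates of 1.96 or higher in either the MELAS or the Rieske mutant cell line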;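 note: z relative to plate mean and SD of compound and empty wells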); conditions: low glucose
# [19] = target: Mitogen-activated protein kinase 7 (Homo sapiens) (UniProt Q13164); experiment: Gal4-ERK5 driven luciferase induction – cell-based, HTS, primary screen (AID 1508626;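 active = luciferase signal above three times the same-plate solvent-only control wells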;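 note: luciferase driven by Gal4-ERK5 fusion binding five Gal4 sites before minimal TATA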); conditions: HeLa Gal4-ERK5 transactivation, 18 h, at 5 µM, stronger effect = higher value
# Chain of Mitogen-activated protein kinase 7 (Homo sapiens) (Q13164 whole entry, looked up, the tested form may be a part): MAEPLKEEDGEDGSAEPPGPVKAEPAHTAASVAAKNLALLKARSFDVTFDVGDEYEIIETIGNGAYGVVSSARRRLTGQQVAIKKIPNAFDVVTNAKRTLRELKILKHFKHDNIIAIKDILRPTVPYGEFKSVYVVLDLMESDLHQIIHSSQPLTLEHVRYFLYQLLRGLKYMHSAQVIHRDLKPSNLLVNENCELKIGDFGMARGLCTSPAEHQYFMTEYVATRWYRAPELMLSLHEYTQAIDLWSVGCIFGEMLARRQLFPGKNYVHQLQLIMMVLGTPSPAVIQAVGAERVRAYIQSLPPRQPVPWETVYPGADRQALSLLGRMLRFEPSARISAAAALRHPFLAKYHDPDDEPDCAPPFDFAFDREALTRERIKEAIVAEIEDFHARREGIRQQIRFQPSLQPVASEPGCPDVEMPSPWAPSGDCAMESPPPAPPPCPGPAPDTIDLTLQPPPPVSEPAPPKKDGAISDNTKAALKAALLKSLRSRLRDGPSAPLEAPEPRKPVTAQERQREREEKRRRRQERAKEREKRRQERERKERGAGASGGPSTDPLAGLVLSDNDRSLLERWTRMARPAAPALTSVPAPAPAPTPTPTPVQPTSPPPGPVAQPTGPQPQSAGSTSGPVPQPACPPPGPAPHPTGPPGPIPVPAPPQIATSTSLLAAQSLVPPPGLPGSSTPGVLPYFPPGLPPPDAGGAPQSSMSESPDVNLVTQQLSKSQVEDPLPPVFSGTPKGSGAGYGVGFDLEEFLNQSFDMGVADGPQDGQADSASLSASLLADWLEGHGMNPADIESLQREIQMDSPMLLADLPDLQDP
# [20] = galactose survival enhancers in mitochondrial complex I cybrids – cell-based, galactose medium, ATP luminescence, primary screen (AID 1645843;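 active = z-score of at least 1.8 in each of two replicates, scored against plate mean and spread of sample wells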;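 note: positive z means more ATP and so rescue of galactose-driven cybrid death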); conditions: complex I mutant cybrid cells, 72 h, stronger effect = higher value
# [21] = system: Aerobactin synthetase IucA (Klebsiella pneumoniae); experiment: inhibition of K. pneumoniae IucA enzyme – biochemical, Tocris library, absorbance (AID 1345561); conditions: purified IucA enzyme assay, absorbance (OD) read-out; stronger effect = lower value;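 tested at 8 µM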;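 note: 100% = enzyme without compound and 0% = no enzyme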
# [22] = compounds altering circadian rhythm period length – cell-based, LOPAC library, luminescence reporter (AID 2774); conditions: circadian reporter cells, at 7 µM, actives lie on both sides;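 note: values are relative to mean of DMSO wells on each plate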
# [23] = system: Hepatitis C virus NS3 helicase; experiment: blockers of NS3h binding to ssDNA – biochemical, fluorescence polarization, LOPAC1280 library, primary screen (AID 687035; in the data active = inhibition above about 37%); conditions: Purified HCV NS3 helicase, Cy5-dT15 ssDNA binding fluorescence polarization; stronger effect = higher value; concentration not given here
# [24] = compounds altering Cy5-DNA-NS3h complex signal – biochemical, LOPAC1280, artefact control for HCV NS3 helicase inhibitor project (AID 687037); conditions: Cy5-DNA-NS3h complex fluorescence interference counterscreen
# [25] = blockers of cellular phospholipid synthesis – cell-based, LOPAC library, screen 4, primary screen (AID 1347384); conditions: animal cells, phospholipid biosynthesis inhibition screen; at 10 µM
# [26] = stronger effect = lower value, cell number ratio, induced over uninduced
# [27] = measured here: relative caspase fold change +Dox/-Dox
# [28] = measured here: total cells with miR-34 induction, stronger effect = lower value
# [29] = measured here: total cells without miR-34 induction
smiles,measurement,setting,value
CC[C@]1(O)CC2CN(CCc3c([nH]c4ccccc34)[C@@](C(=O)OC)(c3cc4c(cc3OC)N(C)[C@H]3[C@@](O)(C(N)=O)[C@H](O)[C@]5(CC)C=CCN6CC[C@]43[C@@H]65)C2)C1 (stereo not given in full),parasite load remaining,[1],65.1% (inactive)
same,viability,[1],135%
same,fluorescence ratio,[2],0.91 (inactive)
same,inhibition,[3],-6.33% (inactive)
same,inhibition,[4],1.18% (inactive)
same,fluorescence ratio,[5],0.91 (inactive)
same,outcome,[6],inactive
same,mean signal,[7],260 (inactive)
same,AC50,[8],46.9 nM (active)
COc1cc([C@@H]2c3cc4c(cc3[C@@H](O[C@@H]3O[C@@H]5CO[C@@H](C)O[C@H]5[C@H](O)[C@H]3O)[C@H]3COC(=O)[C@H]23)OCO4)cc(OC)c1O,parasite load remaining,[1],189% (inactive) and 77.5% (inactive) and 87.8% (inactive)
same,viability,[1],114% and 71.8% and 103%
same,fluorescence ratio,[2],1.02 (inactive)
same,inhibition,[3],0.66% (inactive)
same,inhibition,[4],2.76% (inactive)
same,fluorescence ratio,[5],1.01 (inactive)
same,z-score,[6],-1.12 (inactive)
same,mean signal,[7],267 (inactive)
same,AC50,[9],1660 nM (active)
same,outcome,[10],inactive
same,outcome,[8],inactive
same,outcome,[11],inactive
same,outcome,[12],inactive
same,outcome,[13],inactive
same,outcome,[14],inactive
same,fold change,[15]; [26],0.888 (inactive) and 1.07 (inactive)
same,fold change,[15]; [27],1.6 and 0.504
same,cell count,[15]; [28],2840 and 3400
same,cell count,[15]; [29],3200 and 3170
same,fold fluorescence,[16],5.2 [at 85 µM] (inactive)
same,SSMD,[17],-0.198
same,cell count,[17],6820
same,plate-normalised HSF1 focus index,[17],0.99 (inactive)
same,z-score,"[18]; MELAS cybrid survival, CellTiter-Glo 48 h, stronger effect = higher value",-0.423 (inactive) and -1.1 (inactive)
same,z-score,"[18]; Rieske KO mouse fibroblast survival, CellTiter-Glo 72 h",-0.861 and 0.337
same,luciferase signal,[19],48 AU (inactive)
same,z-score,[20],-2.08 (inactive)
C#C[C@]1(OC(C)=O)CC[C@H]2[C@@H]3CCC4=CC(=O)CC[C@@H]4[C@H]3CCC21C (stereo not given in full),mean signal,[7],228 (inactive)
CS(=O)(=O)c1ccc(-c2cc(Br)sc2-c2ccc(F)cc2)cc1,parasite load remaining,[1],10.4% (inactive)
same,viability,[1],69.4%
same,fluorescence ratio,[2],0.96 (inactive)
same,inhibition,[3],5.02% (inactive)
same,inhibition,[4],4.33% (inactive)
same,fluorescence ratio,[5],0.95 (inactive)
same,z-score,[6],-0.424 (inactive)
same,mean signal,[7],233 (inactive)
same,remaining activity,[21],111% (inactive)
same,fold change,[15]; [26],0.877 (inactive) and 0.852 (inactive) and 0.867 (inactive)
same,fold change,[15]; [27],1.92 and 0.768 and 0.919
same,cell count,[15]; [28],8710 and 4800 and 6290
same,cell count,[15]; [29],9930 and 5630 and 7260
same,z-score,[20],-0.985 (inactive) and -0.57 (inactive)
CN[C@@H]1[C@H](O)[C@H](NC)[C@H]2OC3(O)C(=O)C[C@@H](C)O[C@H]3O[C@@H]2[C@H]1O (stereo not given in full),mean signal,[7],224 (inactive)
CN1CCc2cc(Cl)c(O)cc2[C@@H](c2ccccc2)C1,period change,[22],0.17 h (inactive)
same,parasite load remaining,[1],38.6% (inactive)
same,viability,[1],72.6%
same,inhibition,[23],-1% (inactive)
same,fluorescence ratio (interference),[24],1 (inactive)
same,fluorescence ratio,[2],0.96 (inactive)
same,inhibition,[3],-5.46% (inactive)
same,inhibition,[4],-6.69% (inactive)
same,fluorescence ratio,[5],1.01 (inactive)
same,z-score,[6],-1.33 (inactive)
same,mean signal,[7],255 (inactive)
same,remaining activity,[21],107% (inactive)
same,fold change,[15]; [26],0.95 (inactive) and 0.955 (inactive)
same,fold change,[15]; [27],1.25 and 1.04
same,cell count,[15]; [28],9640 and 8960
same,cell count,[15]; [29],10100 and 9370
same,outcome,[25],inactive
same,z-score,[20],-0.095 (inactive) and 0.675 (inactive)
